# Hits are enriched below; roughly 1.3% of the tested compounds scored in any of these assays.
# Keap1 Nrf2 FP – inhibitors of human Keap1-Nrf2 protein-protein interaction | Q14145 | Keap1 Kelch-Nrf2 peptide fluorescence polarization, 1536-well | inhibition, % at 9.4 µM | actives 0.15% (n = 340,000) | AID 504523; in the data active means inhibition above about 12%;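 further: human Keap1 Kelch domain with fluorescein labeled Nrf2 9mer peptide probe; 0% = neutral control wells and 100% = peptide positive control; higher means more block of Keap1 binding to Nrf2 peptide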
# LANA DNA inh – KSHV C-LANA DNA binding inhibition. MBP-C-LANA/FAM-LBS DNA binding, fluorescence polarization. actives 0.078% (n = 340,000). inhibition, % at 9 µM;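 active means highest replicate inhibition at or above 60% at 9 µM, even if other replicates fall short; inactive means all replicates below 60% inhibition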;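 further: 0% = neutral control wells and 100% = 4 µM acridine orange control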
# RTF Ca sens inh – cardiac RTF calcium desensitization. IANBD-labeled cardiac RTF, Ca2+ fluorescence. inhibition, % at 7.15 µM. actives 0.12% (n = 340,000). AID 493244;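 active means inhibition above the mean inhibition of all tested compounds plus 3 SD, cut at about 17% in these data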;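 further: assay run at fixed EC70 calcium of 1.6 mM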
# LANA-H2A inh – blocks KSHV LANA binding to histone H2A/H2B | Q9QR71 | cell-free LANA-H2A/H2B peptide, fluorescence polarization | inhibition, % (concentration not given with the values) | actives 0.6% (n = 320,000); in the data active means inhibition mostly above about 10%, no sharp cut-off; inactive means mostly below about 6.7%
# eLon inh – E. coli protease La inhibition. P0A9M0. purified E. coli Lon protease, fluorescence polarization. inhibition, % at 7.94 µM. actives 0.42% (n = 360,000). AID 602123; in the data active means inhibition above about 13%, passing the limit was not always enough;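 further: 0% = enzyme with probe and DMSO and 100% = no enzyme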
# RTF Ca sens act – cardiac RTF calcium sensitization; P19429+P45379; IANBD-labeled TnC RTF fluorescence at EC20 calcium; 0% EC20 calcium, 100% full calcium; activation, % at 7.2 µM; actives 0.24% (n = 340,000);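 active means activation above the mean over all tested compounds plus 3 SD, cut at about 30% in these data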;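 further: rise in fluorescence read as greater calcium sensitivity of cardiac thin filaments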
# * = called active by the depositor; i = inactive; . = no result given; + = active, no number.
SMILES,Keap1 Nrf2 FP,LANA DNA inh,RTF Ca sens inh,LANA-H2A inh,eLon inh,RTF Ca sens act
COC(CNC(=O)C(=O)Nc1cc2c3c(c1)CC(=O)N3CCC2)OC,-5,1,-4,9,-13,4
CCOC(=O)C(C)On1c(-c2cccc(Cl)c2)nc2ccc([N+](=O)[O-])cc21 (stereo unspecified),-3,1,7,51*,6,11
CC(C)(C)C(=O)Nc1cccc(OC(F)(F)C(F)Cl)c1 (stereo unspecified),4,0,-4,32*,-2,2
CN1CCS/C1=C/C=C1\SC(=S)N(CC(=O)O)C1=O,-421,-101,-431,-149,i,249*
O=C(C[n+]1ccc(/C=N/O)cc1)NC1CCCCC1,0,0,5,17*,-4,2
Cc1ccc(C(O)Cn2nc(C)cc2C)cc1 (stereo unspecified),-5,0,-6,3,-3,9
CN(C)c1ccc(/C=C(/C#N)C(=O)Nc2nc3c(s2)CCN(Cc2ccccc2)C3)cc1,-1,5,-61,.,i,51*
O=C(CSc1nc(-c2ccc(F)cc2)nc2c1Cc1ccccc1O2)Nc1ccc(C(=O)O)cc1,3,0,12,.,-11,-17
Cc1cccc(-c2cccc(NC(=O)C3CCCN(C(=O)c4cccnc4)C3)c2)c1 (stereo unspecified),3,2,4,-5,-4,-7
Cc1ccc2c(c1)N(C(=O)CCC(=O)NCCCN1CC(C)CC(C)C1)CCO2 (stereo unspecified),-1,0,-5,1,4,9
Cc1cc(O)c(C(=O)/C=C/c2cccc([N+](=O)[O-])c2)c(=O)o1,-5,0,-2,16*,-13,1
Cc1cccc(N2C(=O)c3cccc4c(N5CCCCC5)c([N+](=O)[O-])cc(c34)C2=O)c1C,-1,2,-5,-1,-4,2
COc1ccc2nc(CCN(C)C(=O)C3CCC(=O)N(Cc4cccc(F)c4)C3)[nH]c2c1 (stereo unspecified),4,0,-7,3,-1,-4
O=C(CC1CCCC1)N1CCN(S(=O)(=O)c2ccccc2)CC1,-44,.,-125,-25,2,33*
O=C(COC(=O)c1cc(=O)c2ccccc2o1)NCc1ccccc1,-3,0,4,.,4,-5
CCOC(=O)c1ccc(NC(=S)N(CCCN2CCN(C)CC2)Cc2cccs2)cc1,1,-4,-5,3,-5,-1
COc1ccc(OC)c(CN2CCN(C(=O)c3cc4ccccc4cc3O)CC2)c1,1,0,3,2,-11,-5
CCNc1c2c3c(cccc3n(C)c1=O)C(=O)c1ccccc1-2,.,.,.,44*,.,.
Cc1ccc(C2C(C(=O)c3ccco3)=C(O)C(=O)N2c2nnc(C)s2)cc1 (stereo unspecified),-5,2,-8,0,8,1
O=C(O)C1Nc2c(O)cccc2C2C=CCC12 (stereo unspecified),2,13,34*,17,9,-31
O=C(CCl)c1cc2c3c(c1)CC(=O)N3CCC2,-13,0,-6,-4,-4,-4
O=C(COC(=O)c1cc(Cl)ccc1O)c1ccc2c(c1)OCO2,2,0,-8,-1,-1,-6
Oc1ccc(/C=N/NC(=S)Nc2cccnc2)c(O)c1,3,4,3,-1,-67,-3
Cc1cc(C)n2nc[n+](C)c2n1,0,2,-3,19*,-8,7
Cc1ccc(Nc2nnc(SCC(=O)c3c(N)n(C4CC4)c(=O)[nH]c3=O)s2)cc1C,3,-1,2,+,-6,7
Cc1cccc(C)c1NC(=O)CNC(=O)c1ccc(COc2ccccc2)o1,-5,-1,4,0,6,0
CCOC(=O)c1c(NC(=O)CCS(=O)(=O)c2ccccc2)sc2c1CCN(C)C2,-13,-5,-2,53*,-48,2
O=C(CCCC(=O)NN=Cc1ccc(Cl)cc1Cl)NN=Cc1ccc(Cl)cc1Cl,0,0,3,.,-1,-3
CCN(CC(=O)NCc1cccs1)C(=O)COc1ccc(C(C)=O)cc1,-3,0,-11,+,-18,2

# Compound activity from PubChem.
